The text below walks through data of PubChem BioAssay.

A short description of assay [1]: EMT-state selective cytotoxicity in co-culture – imaging, PC-3E GFP, TEM4-18 mCherry, primary screen (AID 1345086).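 On all read-outs here: cells exposed to compound for 72 h before imaging.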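 On red/green cell ratio (normalised): normalised mesenchymal count divided by normalised epithelial count so high means epithelial killing.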 The conditions noted are these: PC-3E GFP / TEM4-18 mCherry co-culture, imaging cell counts, at 1 µM; for red/green cell ratio (normalised): actives lie on both sides.
For assay [2], the system named is Neuropilin-2 / VEGF-C interaction (human). In words: small molecules blocking Neuropilin-2/VEGF-C interaction – biochemical, microplate binding format, z-score (AID 743281; call rule not given here). The following applies: microplate NRP2/VEGF-C binding assay; stronger effect = lower value.
Assay [3] is described as follows: modulation of C. elegans fzo-1 (AID 1259413; call rule not given here;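 further: fzo-1 mutant C. elegans worms in liquid wells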). The following applies: C. elegans fzo-1 modulator screen, mean read-out; stronger effect = higher value.
A short description of assay [4]: viability loss with induced miR-34 in A549 – imaging, A549 dox-inducible miR-34, nuclei and caspase counts, primary screen (AID 1347080;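 active means compounds whose cell count with miR-34 switched on is under 0.7 times the count with it off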). The following applies: A549 miR-34 inducible, Hoechst nuclei count, 48 h.
The subject of assay [5] is Aerobactin synthetase IucA (Klebsiella pneumoniae hvKP1). In words: IucA enzyme inhibition, primary screen, biochemical, Spectrum library (AID 1346200; call rule not given here;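 further: 100% = wells without compound and 0% = wells lacking enzyme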). The conditions noted are these: malachite green pyrophosphate, A620, at 8 µM, stronger effect = lower value.
Assay [6] can be described thus: P. berghei load reduction in hepatocytes – cell-based, HepG2, luciferase luminescence, HepG2 viability, primary screen (AID 624349; in the data active means parasite load remaining mostly below about 12%, no sharp cut-off; inactive means mostly above about 10%;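 further: 100% = mean of DMSO negative control wells on the same plate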). The conditions noted are these: P. berghei liver stage in HepG2, luciferase luminescence, concentration not given here; parasite load remaining: stronger effect = lower value; viability: measured here: HepG2 viability without parasites.
Where [7] appears, read: counts scaled to control wells, 1 = unselective.
The mark [8] stands for this setting: measured here: epithelial PC-3E GFP cell survival.
[9] abbreviates: measured here: mesenchymal TEM4-18 mCherry cell survival.
Setting [10] is: measured here: relative caspase fold change +Dox/-Dox.
The mark [11] stands for this setting: measured here: total cells with miR-34 induction, stronger effect = lower value.
Setting [12] is: measured here: total cells without miR-34 induction.

Structures are written as SMILES. Several values for one entry are separate records, joined by “and”; a condition that tells them apart may be missing. Equal values may be shown once. Activity calls are given as the source filed them.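 How the source made its calls, unless noted: active means compounds killing one labelled cell type while sparing the other, by normalised counts and ratio limits, not self-fluorescent; inactive means the rest.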

Regarding `CCC(C)C(=O)O[C@@H]1C[C@@]2(C)[C@H](c3ccoc3)OC(=O)CC23OC2(C)O[C@]14C1(C)[C@@H](CC(=O)OC)C5(C)CC1(O)[C@](O)(C5OC(=O)C1(C)OC1C)[C@@H](OC(C)=O)[C@]34O2` (stereo partly specified), in assay [1] (setting [7]), the red/green cell ratio (normalised) was 1.2 (inactive). The results for the normalised cell number in assay [1] (setting [8]) and in assay [1] (setting [9]) were 0.97 and 1.16, respectively.

Consider `Fc1ccc(N2CCNCC2)c(F)c1`, for which the red/green cell ratio (normalised) in assay [1] was 1.03 (inactive). Also, the normalised cell number came out at 1.01 in assay [1] (setting [8]) and 1.04 in assay [1] (setting [9]).

As for `C[C@]12CCC3C(CC[C@H]4C[C@H](O)CC[C@]34C)C1CCC2=O` (stereo partly specified), in assay [1], the red/green cell ratio (normalised) was 1.16 (inactive). Also, the normalised cell number in assay [1] (setting [8]) amounted to 0.84; in assay [1] (setting [9]), 0.97.

With `COc1cc([C@@H]2c3cc4c(cc3[C@H](OC(C)=O)C3COC(=O)[C@@H]32)OCO4)cc(OC)c1OC` (stereo partly specified), the red/green cell ratio (normalised) in assay [1] (setting [7]) is 0.81 (inactive). Moreover, the normalised cell number in assay [1] (setting [8]) came to 0.2; in assay [1] (setting [9]) it was 0.16.

Take `C[C@]12CCC3C(CC[C@@H]4CC(=O)CC[C@]34C)C1CCC2=O` (stereo partly specified): the red/green cell ratio (normalised) in assay [1] is 1.04 (inactive). In addition, the values for the normalised cell number in assay [1] (setting [8]) and in assay [1] (setting [9]) were 0.88 and 0.91, respectively.

For the molecule `CN1CC[C@@]2(C)c3cc(O)ccc3N(C)[C@@H]12`, the red/green cell ratio (normalised) in assay [1] (setting [7]) was 1.19 (inactive). Also, the normalised cell number worked out at 0.88 in assay [1] (setting [8]) and 1.05 in assay [1] (setting [9]).

With `CC[C@H]1CN2CCC1C[C@@H]2[C@H](O)c1ccnc2ccc(OC)cc12` (stereo partly specified), the red/green cell ratio (normalised) in assay [1] (setting [7]) was 0.88 (inactive). For the same molecule, the figures for the normalised cell number in assay [1] (setting [8]) and in assay [1] (setting [9]) were 1.22 and 1.07, respectively.

Take `C=C1C[C@@H]2[C@H](CCC3(C)C(=O)CC[C@@H]23)C2(C)C=CC(=O)C=C12` (stereo partly specified): the result in assay [2] was inactive. Besides, in assay [3], the mean signal is 265 (inactive).

Regarding `CN1C[C@H](C(=O)N[C@]2(C)O[C@@]3(O)C4CCCN4C(=O)[C@H](Cc4ccccc4)N3C2=O)C=C2c3cccc4[nH]cc(c34)C[C@H]21` (stereo partly specified), the red/green cell ratio (normalised) in assay [1] is 0.93 (inactive). The normalised cell number was 1.08 in assay [1] (setting [8]) and 1 in assay [1] (setting [9]).

Turning to `COc1cc2c(cc1OC)[C@@]13CCN4CC5=CCOC6CC(=O)N2C1[C@H]6[C@H]5C[C@H]43` (stereo partly specified), the values for the fold change in assay [4] (stronger effect = lower value) and in assay [4] (setting [10]) were 0.942 (inactive) and 2.52, respectively. Moreover, the cell count in assay [4] (setting [11]) was found to be 11600; in assay [4] (setting [12]) it was 12300.

Take `CC(C)c1cc2c(c(O)c1O)[C@@]1(C(=O)O)CCCC(C)(C)C1CC2` (stereo partly specified): the red/green cell ratio (normalised) in assay [1] is 1.17 (inactive). Moreover, the normalised cell number in assay [1] (setting [8]) worked out at 0.87; in assay [1] (setting [9]), 1.02. In addition, the activity remaining in assay [5] was 114% (inactive).

What is called viability is the share of living cells, or the viability signal relative to a control. For the molecule `CNC(C)[C@H](O)c1ccccc1` (stereo partly specified), in assay [6], the parasite load remaining is 77% (inactive) and the viability came to 74.2%. Moreover, in assay [1], the red/green cell ratio (normalised) is 1.42 (inactive). For the same molecule, the normalised cell number in assay [1] (setting [8]) turned out to be 0.95. This molecule displayed a normalised cell number in assay [1] (setting [9]) of 1.35. For the same molecule, in assay [5], the activity remaining was 87.2% (inactive).

For the molecule `C#CC1(O)CCC2C3CCC4=CC(=O)CCC4(C)C3CCC21C` (stereo unspecified), the parasite load remaining in assay [6] was 62% (inactive) and 21.3% (inactive). In addition, the viability in assay [6] is 93.9% and 81%. Moreover, the red/green cell ratio (normalised) in assay [1] is 0.77 (inactive). The normalised cell number turned out to be 1.21 in assay [1] (setting [8]) and 0.93 in assay [1] (setting [9]). Moreover, the activity remaining in assay [5] is 112% (inactive). The figures for the fold change in assay [4] (stronger effect = lower value) and in assay [4] (setting [10]) were 0.935 (inactive) and 2.1, respectively. Also, the cell count stood at 10400 in assay [4] (setting [11]) and 11100 in assay [4] (setting [12]).

Take `CN1CCc2cc3c(cc2[C@H]1C1OC(=O)c2c1ccc1c2OCO1)OCO3` (stereo partly specified): the red/green cell ratio (normalised) in assay [1] was 1.02 (inactive). Besides, the normalised cell number in assay [1] (setting [8]) amounted to 0.99; in assay [1] (setting [9]), 1. For the same molecule, the activity remaining in assay [5] is 121% (inactive).

As for `CC(=O)O[C@@H]1C[C@@]2(C)[C@H](c3ccoc3)C[C@H]3O[C@]32[C@]2(C)C(=O)C(O)=C3C(C)(C)C(=O)C=C[C@]3(C)C12` (stereo partly specified), the red/green cell ratio (normalised) in assay [1] is 0.93 (inactive). The normalised cell number was 0.15 in assay [1] (setting [8]) and 0.14 in assay [1] (setting [9]). Further, the activity remaining in assay [5] is 102% (inactive).

Turning to `C=C1CC2C(CC[C@]3(C)C(=O)CCC23)[C@@]2(C)C=CC(=O)C=C12` (stereo partly specified), the parasite load remaining in assay [6] was 9.27% (inactive). The molecule also registered a viability in assay [6] of 99%. Besides, the red/green cell ratio (normalised) in assay [1] was 1.16 (inactive). Also, the normalised cell number came to 1.01 in assay [1] (setting [8]) and 1.17 in assay [1] (setting [9]). In addition, the activity remaining in assay [5] was 121% (inactive). Moreover, the fold change in assay [4] (stronger effect = lower value) was 0.911 (inactive) and 0.833 (inactive); in assay [4] (setting [10]) it was 1 and 2.69. Also, the cell count in assay [4] (setting [11]) is 8770 and 9350; in assay [4] (setting [12]), 9630 and 11200.

`C[C@@H]1O[C@@H](O[C@H]2C[C@@H](O)[C@]3(CO)C4C(CC[C@]3(O)C2)[C@@]2(O)CC[C@H](C3=CC(=O)OC3)[C@@]2(C)C[C@H]4O)[C@H](O)[C@H](O)[C@H]1O` (stereo partly specified): the parasite load remaining in assay [6] is 242% (inactive) and -0.205% (inactive). In assay [6], the viability is 38.6% and 15.3%. In addition, the red/green cell ratio (normalised) in assay [1] was 0.13 (inactive). In addition, the normalised cell number was found to be 0.14 in assay [1] (setting [8]) and 0.02 in assay [1] (setting [9]). In addition, the activity remaining in assay [5] is 122% (inactive). The fold change in assay [4] (stronger effect = lower value) is 0.536 (active); in assay [4] (setting [10]) it was 2.2. Also, the cell count in assay [4] (setting [11]) worked out at 195; in assay [4] (setting [12]) it was 364.

As for `CC(=O)O[C@H]1C[C@@H](OC(C)=O)C(C)(C)C2C[C@@H](OC(C)=O)[C@]3(C)C(CC[C@@]4(C)[C@H](c5ccoc5)C(=O)[C@H]5O[C@]543)[C@]21C` (stereo partly specified), in assay [1], the red/green cell ratio (normalised) is 1.03 (inactive). Moreover, the normalised cell number in assay [1] (setting [8]) came to 1.08; in assay [1] (setting [9]) it was 1.12. For the same molecule, the activity remaining in assay [5] was 109% (inactive).

`C[N+](C)(C)CC(=O)[O-]`: the parasite load remaining in assay [6] was 57.1% (inactive) and 50.8% (inactive). In addition, the viability in assay [6] was 76.9% and 89.4%. Further, the red/green cell ratio (normalised) in assay [1] is 1.27 (inactive). For the same molecule, the normalised cell number in assay [1] (setting [8]) turned out to be 1.09; in assay [1] (setting [9]) it was 1.39. The activity remaining in assay [5] is 124% (inactive). Besides, the fold change in assay [4] (stronger effect = lower value) is 0.862 (inactive); in assay [4] (setting [10]), 4.05. Besides, the cell count in assay [4] (setting [11]) was determined as 11400; in assay [4] (setting [12]), 13200.

`O=C1CCCC2C3CC(CN12)[C@@H]1CCCCN1C3` (stereo partly specified): the red/green cell ratio (normalised) in assay [1] (setting [7]) was 1.13 (inactive). The results for the normalised cell number in assay [1] (setting [8]) and in assay [1] (setting [9]) were 0.86 and 0.98, respectively. The activity remaining in assay [5] was 119% (inactive).
